Laboratory results as given in PubChem BioAssay (EPA / NIEHS).
Inconclusive results are not listed. Some compounds were tested as several samples or in several runs, with calls that do not always agree. The source made the active and inactive calls. The calls were made as follows: active = hit-call score of the fitted dose curve at least 0.9, where 1 is the maximum; inconclusive = response in the unintended direction; inactive = score below 0.9.

What was measured:
[1] = ATG_XTT_Cytotoxicity: Cytotoxicity Assessment in the Attagene TRANS-FACTORIAL HepG2 Assay (AID 2283584);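 as to AC50: cells exposed to compound for 24 h before reading; active means loss of viability signal versus DMSO baseline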
Procedure, shortened: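 HepG2 human liver cells, transiently transfected with multiple GAL4-UAS reporter units, were dosed and read at 24 h by XTT as cell number. Loss of signal was fitted relative to DMSO negative control baseline.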

[2] = Tanguay_ZF_120hpf_MORT_legacy: (Legacy) Oregon State University Tanguay Lab 120 Hour Post-fertilization zebrafish Assay for Mortality (AID 2283633);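 as to AC50: fitted as increase in binary mortality versus DMSO negative control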
Procedure, shortened: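 Dechorionated Tropical 5D wild-type zebrafish embryos, one per well from 6 hpf, were statically exposed at 28C in the dark until 120 hpf (0.64% DMSO final). Mortality was scored as present/absent by brightfield microscopy, fitted positively versus DMSO.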

[3] = Tanguay_ZF_120hpf_YSE_legacy: (Legacy) Oregon State University Tanguay Lab 120 Hour Post-fertilization zebrafish Assay for Yolk Sac Edema (AID 2283634);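 as to AC50: actives raise the incidence of yolk sac edema above the DMSO baseline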
Procedure, shortened: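 Tropical 5D wild-type embryos, dechorionated with pronase at 4 hpf, were exposed singly from 6 hpf to 120 hpf under static, sealed, dark conditions at 28C with 0.64% DMSO final. Yolk sac edema was scored present/absent by brightfield microscopy.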

[4] = Tanguay_ZF_120hpf_AXIS_legacy: (Legacy) Oregon State University Tanguay Lab 120 Hour Post-fertilization zebrafish Assay for Body Axis Malformation (AID 2283635);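 as to AC50: potency for an increased fraction of larvae scored with body axis malformation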
Procedure, shortened: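 Tropical 5D wild-type zebrafish embryos, dechorionated with pronase at 4 hpf, were placed singly in wells at 6 hpf and exposed statically to test chemical (0.64% DMSO final) at 28C until 120 hpf, then scored by brightfield for body axis defects.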

[5] = Tanguay_ZF_120hpf_EYE_legacy: (Legacy) Oregon State University Tanguay Lab 120 Hour Post-fertilization zebrafish Assay for Eye Malformation (AID 2283636);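 also: binary presence or absence of eye malformation scored by brightfield in 120 hpf larvae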
Procedure, shortened: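 5D wild-type embryos, pronase-dechorionated at 4 hpf; static exposure 6–120 hpf, 28C, dark; DMSO 0.64% final; 5uM trimethyltin chloride positive control. Binary eye-defect scoring at 120 hpf; dead embryos not scored.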

[6] = Tanguay_ZF_120hpf_SNOU_legacy: (Legacy) Oregon State University Tanguay Lab 120 Hour Post-fertilization zebrafish Assay for Snout Malformation (AID 2283637)
Procedure, shortened: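 Binary brightfield scoring of snout malformation at 120 hpf. Dechorionated 5D wild-type embryos, one per well, static exposure from 6 hpf at 28C, sealed and dark; final DMSO 0.64% (vol/vol), DMSO as baseline; 5uM trimethyltin chloride positive control.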

[7] = Tanguay_ZF_120hpf_JAW_legacy: (Legacy) Oregon State University Tanguay Lab 120 Hour Post-fertilization zebrafish Assay for Jaw Malformation (AID 2283638)
Procedure, shortened: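 Tropical 5D wild-type embryos, dechorionated with pronase at 4 hpf, were placed singly per well at 6 hpf and statically exposed at 28C until 120 hpf (0.64% DMSO final). Jaw malformation scored as present/absent by brightfield microscopy at 120 hpf, analyzed relative to DMSO.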

[8] = Tanguay_ZF_120hpf_PE_legacy: (Legacy) Oregon State University Tanguay Lab 120 Hour Post-fertilization zebrafish Assay for Pericardial Edema (AID 2283640);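 as to AC50: potency for increased incidence of pericardial edema versus DMSO baseline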
Procedure, shortened: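 Tropical 5D wild-type zebrafish embryos were exposed statically to 120 hpf at 28C, sealed and foil-covered, in 0.64% DMSO final. Pericardial edema was scored present/absent by brightfield microscopy; dead embryos were not scored.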

[9] = Tanguay_ZF_120hpf_BRAI_legacy: (Legacy) Oregon State University Tanguay Lab 120 Hour Post-fertilization zebrafish Assay for Brain Malformation (AID 2283641)
Procedure, shortened: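 Tropical 5D wild-type zebrafish embryos were exposed statically in sealed, foil-covered plates at 28C until 120 hpf, with 0.64% (vol/vol) final DMSO. Brain malformation was scored present/absent by brightfield microscopy, relative to DMSO baseline.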

[10] = Tanguay_ZF_120hpf_SOMI_legacy: (Legacy) Oregon State University Tanguay Lab 120 Hour Post-fertilization zebrafish Assay for Somite Malformation (AID 2283647)
Procedure, shortened: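 Tropical 5D wild-type zebrafish embryos, dechorionated with pronase at 4 hpf, were placed singly at 6 hpf and statically exposed until 120 hpf at 28C in 0.64% DMSO. Somite malformation was scored present/absent by brightfield microscopy versus DMSO.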

[11] = Tanguay_ZF_120hpf_PFIN_legacy: (Legacy) Oregon State University Tanguay Lab 120 Hour Post-fertilization zebrafish Assay for Pectoral Fin Malformation (AID 2283648);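 also: each larva judged yes or no for fin defect by brightfield with dead larvae skipped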
Procedure, shortened: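 Binary pectoral fin malformation call at 120 hpf by brightfield microscopy; 5D wild-type zebrafish, chorion removed at 4 hpf, one embryo per well from 6 hpf, static exposure at 28C; DMSO (0.64% final) as baseline.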

[12] = target: Cellular tumor antigen p53 (Homo sapiens) (UniProt P04637); experiment: TOX21_p53_BLA_p2_ratio: Tox21 HCT-116 p53 Agonism Beta-lactamase Assay, Ratio, Phase 2 (AID 2283592)
Chain of Cellular tumor antigen p53 (Homo sapiens) (P04637 whole entry, looked up): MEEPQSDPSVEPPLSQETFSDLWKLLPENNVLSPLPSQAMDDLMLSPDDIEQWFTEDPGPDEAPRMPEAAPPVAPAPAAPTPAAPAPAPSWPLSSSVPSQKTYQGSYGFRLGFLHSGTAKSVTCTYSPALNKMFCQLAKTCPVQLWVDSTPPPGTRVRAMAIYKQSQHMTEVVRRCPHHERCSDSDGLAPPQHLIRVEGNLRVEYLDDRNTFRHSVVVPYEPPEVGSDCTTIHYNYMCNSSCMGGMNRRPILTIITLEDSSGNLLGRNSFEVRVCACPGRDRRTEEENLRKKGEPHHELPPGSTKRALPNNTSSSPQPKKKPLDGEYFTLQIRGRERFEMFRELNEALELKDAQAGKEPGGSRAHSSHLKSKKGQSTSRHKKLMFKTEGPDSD
Procedure, shortened: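 Ratio endpoint: beta-lactamase cleavage of CCF4-AM, blue (460 nm) over green (530 nm). HCT116 reporter line; 16 h treatment, 37C; substrate 2 h RT.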

[13] = TOX21_p53_BLA_p3_viability: Viability Assessment in the Tox21 HCT-116 p53 Agonism Beta-lactamase Assay, Phase 3 (AID 2283593);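 also: cells exposed to compound for 16 h before reading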
Procedure, shortened: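 HCT116 cells, 4000/well, dosed 5 h after plating by pin transfer (217-fold dilution from DMSO stock) and incubated 16 h at 37C, 5% CO2. Viability read as ATP luminescence with CellTiter-Glo after 30 min at room temperature.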

[14] = target: Cellular tumor antigen p53 (Homo sapiens) (UniProt P04637); experiment: TOX21_p53_BLA_p3_ratio: Tox21 HCT-116 p53 Agonism Beta-lactamase Assay, Ratio, Phase 3 (AID 2283596)
Procedure, shortened: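 Cells were seeded at 4000/well, rested 5 h at 37C, then dosed with DMSO compound solutions (217-fold dilution) for 16 h. CCF4-AM substrate was loaded for 2 h at room temperature, and the 460/530 nm emission ratio was fitted for gain of signal versus DMSO.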

[15] = TOX21_p53_BLA_p4_viability: Viability Assessment in the Tox21 HCT-116 p53 Agonism Beta-lactamase Assay, Phase 4 (AID 2283597);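 also: hits lower the luminescence signal meaning cytotoxicity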
Procedure, shortened: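 Cytotoxicity was inferred from loss of CellTiter-Glo luminescence. HCT116 cells had been dosed with compounds after 5 h plating, incubated 16 h at 37C and 5% CO2, and exposed to the CCF4-AM substrate for 2 h.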

[16] = TOX21_p53_BLA_p5_viability: Viability Assessment in the Tox21 HCT-116 p53 Agonism Beta-lactamase Assay, Phase 5 (AID 2283600)
Procedure, shortened: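 Luciferase-coupled ATP quantitation of cells treated for 16 h (37C, 5% CO2) with test chemicals delivered in DMSO via a 217-fold dilution; 4000 cells/well; reagent incubated 30 min at room temperature before luminescence reading.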

[17] = target: Cellular tumor antigen p53 (Homo sapiens) (UniProt P04637); experiment: TOX21_p53_BLA_p4_ratio: Tox21 HCT-116 p53 Agonism Beta-lactamase Assay, Ratio, Phase 4 (AID 2283601)
Procedure, shortened: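 HCT-116 p53 beta-lactamase reporter cells (4000/well) preincubated 5 h, then compound (217-fold dilution of DMSO stock) for 16 h at 37C. CCF4-AM substrate added 2 h at room temperature; 460/530 nm emission ratio fitted upward versus DMSO.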

[18] = TOX21_p53_BLA_p2_viability: Viability Assessment in the Tox21 HCT-116 p53 Agonism Beta-lactamase Assay, Phase 2 (AID 2283591);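 also: compound exposure lasted 16 h at 37 °C; actives lower the ATP signal meaning cytotoxicity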
Procedure, shortened: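 HCT116 p53-bla cells, 4000/well, dosed after 5 h plating (217-fold dilution of DMSO stocks) and incubated 16 h at 37C. Viability taken as cellular ATP by CellTiter-Glo luminescence after 30 min RT; signal loss marks cytotoxicity.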

[19] = target: Cellular tumor antigen p53 (Homo sapiens) (UniProt P04637); experiment: TOX21_p53_BLA_p5_ratio: Tox21 HCT-116 p53 Agonism Beta-lactamase Assay, Ratio, Phase 5 (AID 2283599)
Procedure, shortened: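 HCT-116 p53-bla cells (4000/well) plated 5 h, dosed with compound (217-fold DMSO dilution) for 16 h at 37 C; CCF4-AM substrate 2 h at room temperature. Activity is the 460/530 nm emission ratio (405 nm excitation), fitted in gain-of-signal direction versus DMSO.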

[20] = Tanguay_ZF_120hpf_OTIC_legacy: (Legacy) Oregon State University Tanguay Lab 120 Hour Post-fertilization zebrafish Assay for Otic Vesicle Malformation (AID 2283639)
Procedure, shortened: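 Binary scoring of otic vesicle defects at 120 hpf in zebrafish (Tropical 5D) held under static exposure at 28C, sealed and shaded, with final DMSO 0.64%. Embryos dying by 24 or 120 hpf excluded; fitted positively against DMSO.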

Measured: AC50

CN(C)C(=S)S
inactive: [1] | [2] | [5] | [6] | [7] | [9] | [10] | [11]
active: [3] 8.26 µM | [4] 946 nM | [8] 3.42 µM

C=C(C)C(=O)OCC(CC)CCCC (configuration not stated)
inactive: [12] | [13] | [14] | [15] | [16] | [17]

Nc1ccc(Br)cc1
inactive: [18] | [12] | [13] | [14] | [16] | [17]

O=[N+]([O-])c1cc([As](=O)(O)O)ccc1O
inactive: [13] | [14] | [16] | [17]

O=C=Nc1ccc(Cl)cc1
inactive: [18] | [12] | [13] | [14] | [15] | [16] | [17]

C#CCO
inactive: [12] | [17]

c1ccc(-c2cccc(-c3ccccc3)c2)cc1
inactive: [18] | [12] | [13] | [14] | [15] | [19] | [16] | [17]

N#Cc1cccnc1
not listed: [12] | [13] | [14] | [15] | [16] | [17] | [18] | [19]
inactive: all other assays above

Clc1cccc(Cl)c1Cl
inactive: [2] | [3] | [4] | [5] | [6] | [7] | [20] | [8] | [9] | [10] | [11]

OCCN(CCO)CCO
not listed: [12] | [13] | [14] | [15] | [16] | [17] | [18] | [19]
inactive: all other assays above

O=C(O)C1(c2ccc3c(c2)OC[C@H](Cc2ccc(-c4ccccc4)cc2)[C@H]3O)CCCC1
inactive: [2] | [3] | [4] | [5] | [6] | [20] | [8] | [9] | [10]

c1ccc2c(c1)Oc1ccccc1O2
active: [14] 86.4 µM
inactive: [18] | [12] | [13] | [14] | [19] | [16]

Clc1cccc(Cl)c1
inactive: [2] | [3] | [4] | [5] | [6] | [7] | [20] | [8] | [10] | [11]

CC(c1ccc(O)cc1)c1ccc(O)cc1
inactive: [12] | [13] | [14] | [19] | [16] | [17]

CC(C)(c1ccccc1)c1cc(-n2nc3ccccc3n2)c(O)c(C(C)(C)c2ccccc2)c1
inactive: [18] | [12] | [15] | [19] | [17]

CC(C=O)Cc1ccc2c(c1)OCO2 (configuration not stated)
inactive: [12] | [13] | [14] | [19] | [16] | [17]

O=NN1CCCCCC1
inactive: [18] | [12] | [14] | [17]

CC(C)=CC1C(C(=O)OCc2cccc(Oc3ccccc3)c2)C1(C)C (configuration not stated)
inactive: [18] | [13] | [14] | [15] | [16] | [17]

CCCCCCCCCCCCc1cccc(S(=O)(=O)O)c1
active: [1] 139 µM
inactive: [2] | [3] | [4] | [5] | [7] | [20] | [8] | [9] | [10] | [11]

Oc1cc(Cl)c(Cl)cc1Cl
active: [2] 24.9 µM
not listed: [12] | [13] | [14] | [15] | [16] | [17] | [18] | [19]
inactive: all other assays above

O=C(N[C@H]1CN2CCC1CC2)c1ccc2c(c1)OCCO2
inactive: [2] | [3] | [4] | [5] | [6] | [7] | [20] | [8] | [9] | [10] | [11]

Cc1cc(C)cc(C)c1
inactive: [1] | [2] | [3] | [4] | [5] | [6] | [7] | [20] | [8] | [9] | [11]
